Assay outcomes deposited in PubChem BioAssay by National Center for Advancing Translational Sciences (NCATS).
HepG2 tox: counter-screen for TGF-b inhibitors: cytotoxicity in HepG2 cells; HepG2 CAGA-GFP viability, ATP luminescence, 18 h; Potency, µM (series often up to 46.1 µM), hits mostly cytotoxic; 410,000 compounds, 0.76% hits; AID 588856
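CellTiter-Glo luminescence gave cytotoxicity after 18 hours at 37 degrees C. The cells were HepG2 CAGA-GFP in 1% FBS DMEM, stimulated with 500 pg/mL TGF-beta after compound addition. %Activity was normalised to no-cell wells (complete cell-killing) and DMSO (no toxicity), and curves were fitted and classified.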
S2 tox: viability counter-screen for ATXN expression inhibitors | S2 cells (HEK-293 line with an ATXN2-luciferase reporter) viability, CellTiter-Fluor protease fluorescence, 24 h | Potency, µM (series often up to 56.7 µM), usual class: cytotoxic | 400,000 compounds, 0.49% hits | AID 651635; further: nearly all actives have a fitted effect of over 40% in size
DT40 TDP1 CPT: DT40-hTDP1 cell growth loss with CPT. chicken DT40 Tdp1-/-;hTDP1 cells + 20 nM CPT, ATP luminescence, 48 h. Potency, µM (doses to about 46.2 µM), hits mostly inhibitors. 420,000 compounds, 12% hits. AID 686979; further: nearly all actives have a fitted effect of over 55% in size
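Chicken DT40 Tdp1-/- cells complemented with human TDP1, 400 cells/well, exposed to compounds plus 20 nM camptothecin for at least 48 h at 37 C; viability read as ATP content by CellTiter-Glo luminescence.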
TDP1 cell noCPT: qHTS for Inhibitors of human tyrosyl-DNA phosphodiesterase 1 (TDP1): qHTS in cells in absence of CPT. DT40 Tdp1-/- hTDP1 cells, no CPT, ATP luminescence, 48 h. Potency, µM (titrated, usually from 46.2 µM), most hits filed as inhibitors. 420,000 compounds, 15% hits; further: nearly all actives have a fitted effect of over 55% in size
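Cells were dispensed at 400 per well, compounds added by pin tool, plates incubated ≥48 hr at 37 °C, then CellTiter-Glo added for 30 min at room temperature before luminescence reading. Line: DT40 Tdp1-/- complemented with hTDP1; camptothecin omitted.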
TGFb inhibitor: blocks TGF-b signaling | 410,000 compounds, 1.2% hits | AID 588855 | HepG2 CAGA-GFP TGF-b/SMAD3 reporter, GFP fluorescence, 18 h; TGF-beta stimulated, 500 pg/mL final | Potency, µM (top dose mostly 46.1 µM), most hits filed as inhibitors; further: nearly all actives have a fitted effect of over 65% in size
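GFP signal (ex488/em500-530) from TGF-beta-stimulated HEPG2 CAGA-GFP cells, 500 pg/mL final, 18 h at 37 degrees C in DMEM plus 1% FBS, normalized to unstimulated and DMSO-stimulated controls.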
ATXN2 expr inh: ATXN2 expression inhibition | Potency, µM (titrated, usually from 57 µM), usual class: inhibitors | AID 1745845 | 360,000 compounds, 0.72% hits | HEK-293 ATXN2-luciferase reporter, luminescence, 24 h; further: nearly all actives have a fitted effect of over 55% in size
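ATXN2-luciferase reporter cells (luciferase flanked by upstream and downstream ATXN2 gene portions) were treated 24 h at 37 °C with compounds at up to 57 uM. SteadyGlo luminescence gave expression; GF-AFC fluorescence gave viability.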
Hits are given with their value; - = inactive; ? = inconclusive; . = not tested or not shown; ! = not confirmed by another sample; [ ] = dose if it differs, or a comment. Only some compounds are listed: those with a hit (about 17% of all), similar ones and a draw of the others. The call rests on the fitted dose curve; in most records, active means well fitted curve in the direction sought with a large enough effect; inconclusive means small, poorly fitted or top-dose-only effect, or another doubt; inactive means no such curve, though single readings can be large; an effect the other way counts as inactive or inconclusive.

SMILES | HepG2 tox | S2 tox | DT40 TDP1 CPT | TDP1 cell noCPT | TGFb inhibitor | ATXN2 expr inh
O=C1CCCN2N=C(SCC(=O)Nc3cccc(F)c3)SC2=N1 | - | - | 20.6µM | 13µM | - | -
COc1ccc(N(CC(=O)N2c3ccccc3CC2C)S(=O)(=O)c2c(C)nn(C)c2C)cc1 (centres undefined) | - | - | ? | 18.4µM | - | -
CCn1cc(C(=O)NCc2ccccc2)c(=O)c2cc(S(=O)(=O)N3CCOCC3)ccc21 | - | - | - | - | - | -
COc1ccccc1-c1ccc2ncnc(NCCNC(C)=O)c2c1 | . | . | - | - | . | .
COCC(C)n1c(-c2ccc3c(c2)NC(=O)CO3)csc1=Nc1ccc(OC(F)F)cc1 (centres undefined) | 12.6µM! | - | 5.17µM | 6.51µM | ? | -
COc1cc(CC(=O)OCC(=O)N(C)C2CCCCC2)cc(OC)c1OC | - | - | ? | 21µM | - | -
O=C(Cn1c(=O)n(Cc2ccco2)c(=O)c2c3c(sc21)CCCCC3)c1ccccc1 | - | - | 14.6µM | 14.6µM | - | -
CCOC(=O)c1ccc(OC(=O)c2cn(-c3ccc(C)cc3)c(=O)c3ccccc23)cc1 | - | . | 16.4µM | ? | - | .
Cc1ccc2nc(SCC(=O)OCc3ccccc3)nc(=O)n2c1 | - | - | - | - | - | -
COc1ccc2nc3cc([N+](=O)[O-])ccc3c(NNc3ccc([N+](=O)[O-])cc3)c2c1 | - | ? | 10µM | 9.2µM | - | -
COc1ccc(C2C3=C(N=C4SCC(=O)N42)c2ccccc2CC3)cc1OC (centres undefined) | - | - | 14.6µM | 14.6µM | - | -
Oc1ccc(Br)cc1C1C=C(c2ccc3c(c2)OCO3)NC(c2c(F)cccc2Cl)N1 (centres undefined) | - | . | . | . | ? | .
COc1ccc(OCCn2cc(/C=N/NC(=O)c3ccncc3)c3ccccc32)cc1 | - | - | - | - | ? | -
COc1ccc(/C=N\NC(=O)c2ccc([N+](=O)[O-])cc2)cc1COc1c(F)c(F)cc(F)c1F | - | - | ? | ? | 0.35µM | -
Cc1ccc2nc(CSc3nnc(NC(=O)COc4ccccc4F)s3)cc(=O)n2c1 | - | . | - | - | - | .
c1ccc(-c2ccc(-c3cnc4n3CCCCC4)cc2)cc1 | - | - | ? | 18µM | ? | -
N#CSC(c1ccccc1)c1nc2ccccc2[nH]c1=O (centres undefined) | - | - | 6.51µM | 25.9µM | ? | -
COC(C(=O)Nc1ccnn1C1CCN(Cc2cccc(C)n2)CC1)c1ccccc1 (centres undefined) | - | - | - | - | - | .
Cc1cc(Cl)cc(C)c1OCCNCc1ccccc1 | - | - | ? | 20.6µM | - | -
CC(C)NC(=S)N/N=C1\CCCCc2ccccc21 | - | - | ? | 20.6µM | ? | .
CSc1ccccc1NC(=O)c1ccccc1N(Cc1ccccc1)S(C)(=O)=O | - | - | - | ? | - | -
Cc1ccc2nc(N(CCCN(C)C)C(=O)c3ccc(S(=O)(=O)N4CCOCC4)cc3)sc2c1 | - | - | - | - | - | -
COc1ccc2[nH]c(=O)c3c(c2c1)OC(C)(C)C=C3 | - | - | 15µM | 15µM | ? | -
COc1ccc(-c2cc(C(=O)N3CCCCCC3)c3ccccc3n2)cc1OC | - | - | ? | ? | - | .
COc1ccc(-c2cc([C@H]3[C@@H]4C=CCC[C@@]4(C)C(=O)N3Cc3ccccc3)ccc2F)cc1 | - | - | ? | 25.9µM | ? | -
SMILES | HepG2 tox | S2 tox | DT40 TDP1 CPT | TDP1 cell noCPT | TGFb inhibitor | ATXN2 expr inh
CC(C)NC(=O)c1ccc(-c2ccc(F)c(F)c2)c2ccoc12 | - | - | 25.9µM | 23.1µM | - | -
COc1ccc(CCNC(=O)C/C(C)=N/NC(=O)COc2ccc(C)cc2Br)cc1OC | - | - | - | - | - | -
COc1ccc(S(=O)(=O)N2CCN(CC(=O)Nc3ccccc3Cl)CC2)cc1 | - | - | ? | - | - | -
C=CCn1c(COc2ccccc2)nnc1SC(C)C(=O)N/N=C/c1cc(Cl)ccc1O (centres undefined) | - | - | ? | 21µM | - | 14µM
COc1ccc(CCNC(=O)Nc2nc(C(N)Cc3ccccc3)cs2)cc1OC (centres undefined) | - | - | ? | 21µM | - | -
COc1ccc(S(=O)(=O)N(C)C)cc1NC(=O)Cc1ccc(S(=O)(=O)N2CCOCC2)s1 | - | - | 13µM | ? | - | -
Cc1cccc(OCCCC(=O)Nc2nc3ccccc3[nH]2)c1 | - | - | - | ? | ? | 13µM
CCN(CCCN(C)C)c1ccc(/C=C/c2ccnc3ccccc23)cc1 | - | . | ? | 15.8µM | - | .
Cn1ncc2c(Nc3ccc4ccccc4c3)ncnc21 | - | - | ? | ? | - | -
CC(C)OCCCNC1=C(Cl)C(=O)c2ccccc2C1=O | - | - | ? | ? | ? | -
Nc1nc(SCc2ccccc2)sc1C(=O)N1CCCCC1 | - | - | ? | ? | - | .
Cc1cc(C)n(-c2ccc(C(=O)N3CCc4c(cnc(C)c4CNC(=O)c4ccccc4F)C3)cc2)n1 | . | - | -[9.04 µM] | - | . | .
CC[C@]12c3[nH]c4cc(CCC(=O)N(C)C)ccc4c3CCN1C(=O)[C@@H](CC(=O)NCC13CC4CC(CC(C4)C1)C3)C[C@@H]2C(=O)N1CCN(C(=O)c2ccco2)CC1 | - | ? | ? | 16µM | - | -
COc1ccc(/C=C/c2ccc3ccccc3[n+]2C)c(OC)c1OC | - | . | 1.4µM | 1.1µM | - | .
COc1ccc(CN(C(=O)Nc2cccc(OC)c2)C2CCN(C(C)=O)CC2)cc1 | - | . | - | - | - | .
O=C(c1ccc(-n2c(SCc3cc(F)ccc3F)nc3ccccc3c2=O)cc1)N1CCOCC1 | - | . | 12µM | 26µM | - | -
CCOC(=O)CSC1=C(C#N)C(=O)NC(c2ccc(OC)c(OC)c2)S1 (centres undefined) | - | - | 16.4µM | 11.6µM | - | -
CC(C)OCCCNC(=O)CN1C(=O)c2cccc3cccc1c23 | - | . | - | - | - | -
O=C1C(O)=CC(=C(c2ccccc2)c2ccccc2)c2ccccc21 | - | ? | ? | ? | ? | -
COc1cc(OC)cc(-c2c(C#Cc3ccsc3)c3cc(-c4cc(OC)c(OC)c(OC)c4)ccc3n2C)c1 | - | - | - | - | - | -
CC1=C(/C=C/C(=O)O)C(C)(C)CCC1 | - | - | - | - | - | -
COc1ccc(/C=C\c2onc(C)c2S(=O)(=O)N2CCC(C(=O)Nc3ccc(C)c(F)c3)CC2)cc1 | - | . | 5.2µM | 6.5µM | 11µM | .
COC(=O)C1CCN(Cc2ccc3c(c2)CN(C(=O)c2cc(-c4ccc(C)o4)[nH]n2)CCO3)CC1 | . | - | 0.082µM | ? | . | .
